The source of these data is PubChem BioAssay (EPA / NIEHS).

Records with an inconclusive call do not appear. Active and inactive are the calls of the source. Rule for the calls: active = hit-call score of the fitted dose curve at least 0.9, where 1 is the maximum; inconclusive = response in the unintended direction; inactive = score below 0.9.

mouse Cholecystokinin, CCK1 Receptor (CCKA), Cckar (gene 12425), sequence (O08786 whole entry, looked up): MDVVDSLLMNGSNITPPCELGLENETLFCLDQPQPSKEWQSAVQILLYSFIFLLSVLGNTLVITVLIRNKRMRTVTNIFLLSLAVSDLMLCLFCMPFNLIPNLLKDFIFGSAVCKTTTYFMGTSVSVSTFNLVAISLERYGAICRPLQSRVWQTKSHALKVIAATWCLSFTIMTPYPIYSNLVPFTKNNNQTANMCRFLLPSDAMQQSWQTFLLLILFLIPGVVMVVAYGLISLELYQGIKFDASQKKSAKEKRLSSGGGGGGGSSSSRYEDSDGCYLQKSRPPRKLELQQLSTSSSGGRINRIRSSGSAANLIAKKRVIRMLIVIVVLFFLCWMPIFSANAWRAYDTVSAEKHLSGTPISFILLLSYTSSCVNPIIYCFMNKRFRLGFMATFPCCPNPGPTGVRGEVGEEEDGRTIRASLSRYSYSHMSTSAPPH
rat Serotonin, 5-Hydroxytryptamine Receptor 1 (5HT1), Non-Selective Binding, Htr1a (gene 24473), sequence (P19327 whole entry, looked up): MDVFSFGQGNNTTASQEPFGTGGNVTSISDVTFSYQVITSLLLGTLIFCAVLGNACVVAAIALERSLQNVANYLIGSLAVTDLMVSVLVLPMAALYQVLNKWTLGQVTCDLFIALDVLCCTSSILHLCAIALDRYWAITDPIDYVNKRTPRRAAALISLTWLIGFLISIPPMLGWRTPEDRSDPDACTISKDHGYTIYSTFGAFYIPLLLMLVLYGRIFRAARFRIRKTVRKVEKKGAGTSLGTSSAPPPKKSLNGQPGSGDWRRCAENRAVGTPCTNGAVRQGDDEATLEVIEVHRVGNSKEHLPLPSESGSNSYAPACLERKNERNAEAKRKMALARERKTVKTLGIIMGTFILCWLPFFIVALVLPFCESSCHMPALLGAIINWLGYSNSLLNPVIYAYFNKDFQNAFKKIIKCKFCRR
rat Adrenergic, Alpha 1, Non-selective Receptor (Adra1), Adra1a (gene 29412), sequence (P43140 whole entry, looked up): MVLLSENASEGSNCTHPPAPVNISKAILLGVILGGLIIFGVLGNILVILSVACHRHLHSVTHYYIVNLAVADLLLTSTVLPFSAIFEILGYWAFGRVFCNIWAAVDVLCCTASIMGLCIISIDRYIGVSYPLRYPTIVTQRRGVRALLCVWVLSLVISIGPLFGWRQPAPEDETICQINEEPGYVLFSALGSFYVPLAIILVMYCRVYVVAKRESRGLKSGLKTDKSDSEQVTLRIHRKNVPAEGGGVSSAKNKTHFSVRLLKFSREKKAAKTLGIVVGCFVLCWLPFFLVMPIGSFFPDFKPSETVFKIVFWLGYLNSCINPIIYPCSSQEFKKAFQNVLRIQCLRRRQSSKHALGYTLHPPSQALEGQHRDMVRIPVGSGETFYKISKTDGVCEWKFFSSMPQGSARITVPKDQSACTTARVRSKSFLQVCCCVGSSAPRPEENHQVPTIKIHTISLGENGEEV

The target of the first assay is mouse Cholecystokinin, CCK1 Receptor (CCKA), Cckar (gene 12425) (UniProt O08786). The assay can be described thus: NVS_GPCR_mCCKAPeripheral: NovaScreen (NVS) G Protein-Coupled Receptor Assay for mouse Cholecystokinin, CCK1 Receptor (CCKA) (AID 2283285). An outline of the steps:
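Chemicals were first screened in duplicate at 25 uM, with those meeting threshold (e.g., 30% inhibition) retested in singleton concentration series to 50 uM maximum. Binding of radioligand to mouse pancreatic membranes was read after 2 h by filtration and scintillation counting.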
Regarding `CCCCC(O)(Cn1cncn1)c1ccc(Cl)cc1Cl` (stereo unspecified), the result was inactive. For `CCOC(=O)C(C)OC(=O)c1cc(Oc2ccc(C(F)(F)F)cc2Cl)ccc1[N+](=O)[O-]` (stereo unspecified), the molecule was classed as inactive. For orientation: AC50 means the concentration at which the activity in the assay is half-maximal. In the case of `CC1(C)C(C=C(Cl)Cl)C1C(=O)OC(C#N)c1cccc(Oc2ccccc2)c1` (stereo unspecified), the AC50 was 17.1 µM (active). In the case of `CC1(C)C(C(=O)OC(C#N)c2cccc(Oc3ccccc3)c2)C1(C)C` (stereo unspecified), the call was inactive.

The target of another assay is rat Serotonin, 5-Hydroxytryptamine Receptor 1 (5HT1), Non-Selective Binding, Htr1a (gene 24473) (UniProt P19327). Nature of the assay: NVS_GPCR_r5HT1_NonSelective: NovaScreen (NVS) G Protein-Coupled Receptor Assay for rat Serotonin, 5-Hydroxytryptamine Receptor 1 (5HT1), Non-Selective Binding (AID 2283286). The gist of the method:
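Binding of a radioligand to rat cortex membranes is read by filtration and scintillation counting after 1 h. Compounds were screened at 25 uM in duplicate. Actives were then titrated to a top of 50 uM. DMSO is the baseline.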
Regarding `Cc1ccc(N=CN(C)C=Nc2ccc(C)cc2C)c(C)c1`, the AC50 was 0.463 µM (active). On to `CC1(C)CCC(=Cc2ccc(Cl)cc2)C1(O)Cn1cncn1` (stereo unspecified), for which the result was inactive. The same measure, in the same setting: next, `COc1cc(Cl)c(OC)cc1Cl`: “inactive”.

In the next assay the test system is rabbit Platelet Activating Factor Receptor (PAF), gene 100354046. Nature of the assay: NVS_GPCR_rabPAF: NovaScreen (NVS) G Protein-Coupled Receptor Assay for rabbit Platelet Activating Factor Receptor (PAF) (AID 2283287). An outline of the steps:
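Rabbit platelet membrane preparation; radioligand displacement read by filter-based scintillation counting 1 h after dosing, loss of signal versus DMSO. Primary screen in duplicate at 25 uM, actives followed up in concentration series.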
Regarding `CC1(C)CON(Cc2ccccc2Cl)C1=O`, the molecule was called inactive.

Turning to `COP(=S)(OC)SCn1nnc2ccccc2c1=O`, the half-maximal activity concentration (AC50) is 25 µM (active). Turning to `CCCC(=NOCC)C1=C(O)CC(CC(C)SCC)CC1=O` (stereo unspecified), the molecule was classed as inactive. `CS(=O)(=O)c1cc(C(F)(F)F)ccc1C(=O)c1cnoc1C1CC1`: the half-maximal activity concentration (AC50) was 19.1 µM (active).

With `COCC(=O)N(c1c(C)cccc1C)C(C)C(=O)OC` (stereo unspecified), the molecule was classed as inactive.

Turning to `Nc1c(Cl)c(Cl)nc(C(=O)O)c1Cl`, the call was inactive.

For `CC(C)N1C(=O)N(c2ccccc2)CSC1=NC(C)(C)C`, the outcome was inactive. Same read-out and setting: next, `O=c1n(Cl)c(=O)n(Cl)c(=O)n1Cl`: “inactive”.

In another assay the target is rat Adrenergic, Alpha 1, Non-selective Receptor (Adra1), Adra1a (gene 29412) (UniProt P43140). The assay can be described thus: NVS_GPCR_rAdra1_NonSelective: NovaScreen (NVS) G Protein-Coupled Receptor Assay for rat Adrenergic, Alpha 1, Non-selective Receptor (Adra1) (AID 2283289). An outline of the steps:
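Chemicals first screened in duplicate at 25 uM, then actives tested in concentration series up to 50 uM. Binding measured as displacement of radioligand from rat forebrain membrane receptors, 1 h, filtration with scintillation readout; DMSO baseline.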
Regarding `Cc1ccc(N=CN(C)C=Nc2ccc(C)cc2C)c(C)c1`, the AC50 was 1.5 µM (active). Consider `CCOc1nc(F)cc2nc(S(=O)(=O)Nc3c(Cl)cccc3Cl)nn12`, for which the molecule was called inactive. With `Cn1c(-c2ccccc2)cc(-c2ccccc2)[n+]1C`, the AC50 was 5.28 µM (active).

The target of the next assay is human Opioid Receptor Mu (Opiate Mu), OPRM1 (gene 4988) (UniProt P35372). The assay can be described thus: NVS_GPCR_hOpiate_mu: NovaScreen (NVS) G Protein-Coupled Receptor Assay for human Opioid Receptor Mu (Opiate Mu) (AID 2283290).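 Note: hits lower bound tracer signal versus DMSO meaning displacement of the ligand.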 An outline of the steps: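 Here, radioligand binding to CHO-extracted receptor was measured after 2.5 h using filter-based scintillation detection. Initial single-concentration screening used 25 uM in duplicate with plate controls; confirmed actives went to concentration-response testing.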
human Opioid Receptor Mu (Opiate Mu), OPRM1 (gene 4988), sequence (P35372 whole entry, looked up): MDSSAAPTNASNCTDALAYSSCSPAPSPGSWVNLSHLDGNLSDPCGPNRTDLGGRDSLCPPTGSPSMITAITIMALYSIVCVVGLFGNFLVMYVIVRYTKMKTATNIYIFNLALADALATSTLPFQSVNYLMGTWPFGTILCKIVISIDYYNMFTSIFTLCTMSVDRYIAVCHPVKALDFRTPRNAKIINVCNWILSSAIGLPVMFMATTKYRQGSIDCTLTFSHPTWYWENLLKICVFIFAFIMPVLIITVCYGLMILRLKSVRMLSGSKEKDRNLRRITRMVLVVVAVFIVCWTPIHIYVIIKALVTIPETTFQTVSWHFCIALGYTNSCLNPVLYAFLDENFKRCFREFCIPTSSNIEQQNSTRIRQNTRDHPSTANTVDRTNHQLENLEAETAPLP
`COP(=S)(OC)SCn1nnc2ccccc2c1=O`: the molecule was classed as inactive. As for `CCCCC(O)(Cn1cncn1)c1ccc(Cl)cc1Cl` (stereo unspecified), the AC50 was 4.96 µM (active). On the same count and under the same terms, next, `CCN(CC)C(=O)C(C)Oc1cccc2ccccc12` (stereo unspecified): 14.8 µM (active); `O=C1C2CC=CCC2C(=O)N1SC(Cl)(Cl)Cl` (stereo unspecified): 9.7 µM (active); `CC(C)=CC1C(C(=O)OCc2coc(Cc3ccccc3)c2)C1(C)C` (stereo unspecified): 7.58 µM (active).

The test system of a further assay is guinea pig Atrionatriuretic Peptide Receptor A (ANPA), gene 100135578. Nature of the assay: NVS_GPCR_gANPA: NovaScreen (NVS) G Protein-Coupled Receptor Assay for guinea pig Atrionatriuretic Peptide Receptor A (ANPA) (AID 2283291). On the procedure: NVS_GPCR_gANPA is a biochemical, single-readout assay that uses extracted gene-proteins from Guinea pig cerebellar membranes in a tissue-based cell-free assay. Measurements were taken 1 hour after chemical dosing in a 96-well plate.NVS_GPCR_gANPA is one of one assay component(s) measured or calculated from the NVS_GPCR_gANPA assay. It is designed to make measurements of radioligand binding, a form of binding reporter, as detected with scintillation counting signals by Filter-based radiodetection technology.Data from the assay component NVS_GPCR_gANPA was analyzed into 1 assay endpoint. This assay endpoint, NVS_GPCR_gANPA, was analyzed in the positive analysis fitting direction relative to DMSO as the negative control and baseline of activity. Using a type of binding reporter, loss-of-signal activity can be used to understand changes in the binding as they relate to the gene Nppa. Furthermore, this assay endpoint can be referred to as a primary readout, because the performed assay has only produced 1 assay endpoint. To generalize the intended target to other relatable targets, this assay endpoint is annotated to the lyase intended target family, where the subfamily is guanylyl cyclase.
Binding assays used specific radioligands (tritiated, iodinated) with non-radioactive competitive displacement ligands in agonist or antagonist protocols (as indicated) and various reference compounds and inhibitors to titrate specific binding to receptors and transporters. Most enzyme assays (CYPs, kinases, phosphatases, proteases, HDACs) used recombinant protein and specific substrates (fluorescence mostly, some colorimetric and radioactive) and inhibitors, followed by a biochemical separation of substrate and product. All assays for the biochemical HTS were initially run in duplicate at a single concentration (10 uM for CYP450 assays and 25 uM for all others). […]
Take `CS(=O)(=O)c1cc(C(F)(F)F)ccc1C(=O)c1cnoc1C1CC1`: the call was inactive.

With `CNC(=O)N(C)c1nnc(C(C)(C)C)s1`, the result was inactive.

For the molecule `CCSC(=O)N1CCCCCC1`, the outcome was inactive.
